Mcl1 Bid PPI – Mcl-1/Bid interaction inhibition | Q07820 | TR-FRET Mcl-1/Bid-Dy647 peptide binding, 1536-well | inhibition, % at 21.7 µM | hit rate 0.97% among 220,000 | AID 1021;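 active = compounds that cut the binding signal by more than half at the single screening dose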;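 note: His-tagged Mcl-1 with europium anti-His antibody binding Bid BH3 peptide; 0% = Mcl-1 plus peptide wells and 100% = peptide-only wells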
Target sequence (Q07820 whole entry, looked up): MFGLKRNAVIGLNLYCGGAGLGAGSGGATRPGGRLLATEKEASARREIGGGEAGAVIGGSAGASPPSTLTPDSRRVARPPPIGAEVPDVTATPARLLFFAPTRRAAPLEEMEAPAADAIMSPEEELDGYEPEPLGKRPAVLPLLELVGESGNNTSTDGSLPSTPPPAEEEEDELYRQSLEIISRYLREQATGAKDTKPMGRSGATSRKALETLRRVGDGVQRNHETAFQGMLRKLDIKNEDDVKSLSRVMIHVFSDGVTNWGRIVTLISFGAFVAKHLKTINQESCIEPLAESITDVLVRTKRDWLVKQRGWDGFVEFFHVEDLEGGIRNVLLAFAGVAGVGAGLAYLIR
MCL1 BIM primary – MCL1-BIM-BH3 interaction inhibition (human). Q07820. GST-MCL1 / FITC-Bim-BH3 fluorescence polarization. inhibition, % at 10.9 µM. hit rate 0.68% among 320,000. AID 2057;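 active = inhibition above the mean inhibition of all tested compounds plus 3 SD, set per campaign, cut at about 40% in these data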;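 note: 0% = DMSO wells and 100% = unlabeled Bim-BH3 peptide control; higher means more loss of mP so more displacement of Bim peptide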
Mcl1 Noxa PPI – Mcl-1/Noxa interaction inhibition; TR-FRET Mcl-1/Noxa peptide binding, 2 h; inhibition, % at 21.7 µM; AID 1022; Q07820; hit rate 1.5% among 220,000;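 active = compounds that cut the protein-peptide binding signal by more than 50% relative to plate controls in a single-dose test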;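 note: His-tagged Mcl-1 with rhodamine Noxa BH3 peptide and terbium anti-His antibody; 0% = Mcl-1 plus Noxa peptide wells and 100% = peptide-only wells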
Mcl-1 Bim block – human Bim-Mcl-1 interaction inhibition; Bead-based flow cytometry, Bim peptide-Mcl-1 binding; inhibition, % at 10 µM; AID 1009; Q07820; hit rate 0.1% among 190,000; in the data active = inhibition above about 40%;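 note: 0% = no compound tracer wells and 100% = peptide blocker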
Active calls of the source: *; . = no result shown. This is a sample that favours compounds with a hit; in the whole collection about 2% have one here.

SMILES	Mcl1 Bid PPI	MCL1 BIM primary	Mcl1 Noxa PPI	Mcl-1 Bim block
Cn1cc(S(=O)(=O)NCc2ccc3c(c2)OCO3)c(C(F)(F)F)n1	.	4	.	.
Cc1cc2nc(-c3ccc(SCc4ccc(C(=O)O)cc4)nc3)[nH]c2cc1C	-62	1	76*	4
COc1ccc(NC(=O)COC(=O)Cn2nnc3ccccc32)cc1	-2	-2	-21	-4
O=C(N=Nc1c(O)[nH]c2ccc(F)cc12)c1ccc(NS(=O)(=O)c2cccs2)cc1	.	0	.	.
C#CCOc1ccccc1C(N)=O	-14	4	7	.
CC(=O)N1CCN(C(=O)c2ccco2)CC1	.	-5	.	.
CCOc1ccc(C2=CSC3=NCCN23)cc1[N+](=O)[O-]	.	11	.	.
CC1(c2ccccc2Cl)NC(=O)N(CC(=O)NCc2ccc3c(c2)OCO3)C1=O (stereo unspecified)	.	-2	.	.
O=[N+]([O-])c1cc(S(=O)(=O)Nc2ccc(Cl)cc2)ccc1N/N=C/c1ccncc1	26	1	52*	-2
CCOC(=O)c1cc(C#N)c(SCC(N)=O)[nH]c1=O	26	38	3	.
COc1ccc(C(C)=O)cc1COc1ccc(Cl)cc1Cl	92*	-2	-11	.
COCCN(CC(=O)Nc1cccc(C)c1C)C(=O)c1oc2c(Cl)cccc2c1C	.	-1	.	.
CC(=O)Nc1ccc(NC(=O)c2cccc(-c3cc4ccccc4oc3=O)c2)cc1	11	8	10	0
CCC(CC)C(=O)N1CC(=O)Nc2ccc(F)cc2C1c1ccc(F)cc1 (stereo unspecified)	.	-5	.	.
CC1(C)Cc2c(C#N)c(N3CCN(C(=O)c4ccccc4Cl)CC3)nc(-c3ccco3)c2CS1	-21	43*	46	0
CCCC[C@H](CN[C@@H](CNC)[C@H](C)CC)NCCC12CCC(CC1)C2	.	5	.	.
CCN(CC)S(=O)(=O)c1cc(NC(=O)Cn2ncc(Cl)c(Cl)c2=O)ccc1C	-5	10	78*	.
O=C(c1ccccc1)N1CCN(C(=O)c2ccc([N+](=O)[O-])cc2)CC1	10	-12	54*	-3
CC(C)NC(=O)NC(=O)CSc1nnc(-c2c[nH]c3ccccc23)o1	.	-24	.	.
COc1ccc(NCc2nnc(-c3ccccc3)o2)cc1	.	5	.	.
C=CCOC(=O)c1cc(-c2ccc(/C=C3\C(=O)NC(=O)C(C#N)=C3C)o2)ccc1Cl	99*	.	105*	-6
COCCN1C(=O)C(=O)/C(=C(/O)c2ccc(S(=O)(=O)N3CCOCC3)cc2)C1c1cccc(Cl)c1 (stereo unspecified)	66*	-3	40	.
Cc1ccc(N2C(=O)c3cccc4c(C(=O)O)ccc(c34)C2=O)cc1	-2	2	8	0
O=C(c1ccccc1)c1cc(Cl)ccc1N1C(=O)C=CC1=O	51*	.	32	4
CCc1nc2oc3ccccc3c(=O)c2c(=O)n1-c1ccc(C)cc1	-19	20	54*	.
SMILES	Mcl1 Bid PPI	MCL1 BIM primary	Mcl1 Noxa PPI	Mcl-1 Bim block
O=C(CCNC(=O)c1ccccc1Cl)Nc1cc(C(F)(F)F)ccc1Cl	11	-4	9	0
Cc1ccccc1SCC(=O)OCC(=O)Nc1ccc(N(C)C)cc1	-6	4	61*	1
CC(=O)c1ccc(OCCCC(=O)Nc2ccc(S(=O)(=O)N3CCOCC3)cc2)cc1	.	-4	.	.
COc1ccc(C(=O)N2CCN(S(=O)(=O)c3ccc(Br)cc3)CC2)cc1	.	-1	.	.
CCCCOC(=O)c1ccc(NC(=O)C(=O)NCc2ccco2)cc1	2	4	17	2
CCNc1nc(NCC)nc(C(=O)NN)n1	-18	0	75*	-13
CC(C)CNC(=O)CSc1nc2scc(-c3ccccc3)c2c(=O)[nH]1	-73	-1	54*	0
Cc1cc(C)cc(C(=O)NCC(=O)OCC(=O)N2c3ccccc3NC(=O)C2(C)C)c1	-24	27	54*	16
COc1ccccc1N1CCN(S(=O)(=O)c2c(C)[nH]c(=O)[nH]c2=O)CC1	-70	2	11	-4
CCOc1cc(C2CC(=O)N3CN(C4CCCCC4)CSC3=C2C#N)ccc1O (stereo unspecified)	-40	5	57*	-4
O=C(O)c1cccc(-n2cccc2C=C2C(=O)c3ccccc3C2=O)c1	-113	7	26	27
CCc1cc2cc(C)cc(C)c2[nH]c1=S	26	2	60*	0
O=[N+]([O-])c1ccc(Cl)c2c1C1C=CCC1C(c1ccccn1)N2 (stereo unspecified)	-49	36	-3	2
C=CCn1c(O)c(C2=c3ccccc3=NC2=O)sc1=Nc1ccc(O)cc1	-15	5	52*	.
CNc1ccc(Br)cc(C(=O)/C=C/c2cccc(Cl)c2Cl)c1=O	92*	.	106*	0
COC(=O)C(Cc1ccccc1)NC(=O)c1ccc(C)cc1 (stereo unspecified)	-29	14	19	-3
CCOc1ccc(NC(=O)CC2C(=O)N(c3ccc(OC)cc3)C(=S)N2Cc2ccccn2)cc1 (stereo unspecified)	82*	1	10	0
COc1ccc(CCNc2ncnc3c2[nH]c2cc(OC)c(OC)cc23)cc1OC	-8	-1	66*	.
COc1ccc2nc(NC(=O)c3cccc(-c4cc5ccccc5oc4=O)c3)sc2c1	87*	-14	54*	-2
COc1cccc(N2CCN(C3CC(=O)N(c4ccc(Cl)c(Cl)c4)C3=O)CC2)c1 (stereo unspecified)	59*	8	12	-1
CC1=C(C(=O)OCC(C)C)C(c2ccsc2)NC(=O)N1 (stereo unspecified)	-5	-6	79*	-3
CCOc1cccc(C(=O)Nc2ccc(N3CCCC3)cc2)c1	.	0	.	.
CCC(C)(C)C1CCC2(CC1)NC(=O)N(CC(=O)NCCc1ccc(OC)c(OC)c1)C2=O (stereo unspecified)	.	3	.	.
Cc1ccc(S(=O)(=O)N[C@H](C(=O)Oc2ccc3c(C(F)(F)F)cc(=O)oc3c2)c2ccccc2)cc1	-23	45*	-11	-1
COc1ccc(COC(=O)C2=C(C)NC(=O)NC2c2cc(Br)c(O)c(OC)c2)cc1 (stereo unspecified)	.	9	.	.
SMILES	Mcl1 Bid PPI	MCL1 BIM primary	Mcl1 Noxa PPI	Mcl-1 Bim block
O=c1oc2ccccc2cc1-c1ccccc1	-6	9	-19	8
O=C(c1ccccc1)N1CCC(c2nc(-c3ccc(S(=O)(=O)N4CCOCC4)cc3)no2)CC1	-23	3	29	-1
NS(=O)(=O)c1ccc(NC(=S)NC(=O)c2cccs2)cc1	-42	15	1	.
S=c1nccc(-c2ccc(Cl)cc2)[nH]1	-74	3	9	.
Cc1cc(C(N)=O)c2ccccc2n1	-24	1	14	0
O=C(CN1CCCc2ccccc21)NCc1ccc2c(c1)OCO2	-23	52*	11	-3
Cc1cc(C)c2oc(C(=O)Nc3ccc(S(=O)(=O)Nc4nccs4)cc3)cc(=O)c2c1	-152	10	83*	.
O=C(O)c1ccc(-n2cc(-c3cc4ccccc4oc3=O)[nH]c2=S)cc1	-29	.	50*	0
COc1ccccc1CN1CC(C(=O)N(C)Cc2[nH]c3ccccc3c2C)CCC1=O (stereo unspecified)	.	2	.	.
O=C(N/N=C1\CCCc2ccccc21)C(O)c1ccccc1 (stereo unspecified)	-21	9	7	3
Cc1cc(/C=N/N2CCN(C)CC2)c(C)n1-c1ccc(Cl)cc1	-19	4	15	.
O=C(Nc1ccc2c(c1)nc1n2CCSC1)c1ccco1	5	18	60*	-1

Source: PubChem
